# KB-V1 MDR tox – kills drug-selected multidrug resistant KB-V1 cells. KB-V1 MDR cells viability, CellTiter-Glo, 72 h. Potency, µM (highest dose often 46.1 µM), actives largely listed as cytotoxic. actives 3.4% (n = 400,000). AID 1347076; note: potency is the fitted concentration of half-maximal effect; % is set by controls: 0 for no effect and ±100 for the full control effect; nearly all actives have a fitted effect of over 60% in size
#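 Compound-treated KB-V1 multidrug-resistant cells, 72 h, 37 degrees C; viability by CellTiter-Glo. Fitted qHTS curves give the values.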
# S-ASM inh – inhibitors of human secretory acid sphingomyelinase; placental ASM, HMU-PC fluorogenic substrate, 60 min; Potency, µM (highest dose often 57.5 µM), inactives show top-dose activity change, negative = inhibition, hits mostly inhibitors; actives 0.006% (n = 340,000); note: potency is the fitted concentration of half-maximal effect
# Target sequence (P17405 47-631 limits assumed): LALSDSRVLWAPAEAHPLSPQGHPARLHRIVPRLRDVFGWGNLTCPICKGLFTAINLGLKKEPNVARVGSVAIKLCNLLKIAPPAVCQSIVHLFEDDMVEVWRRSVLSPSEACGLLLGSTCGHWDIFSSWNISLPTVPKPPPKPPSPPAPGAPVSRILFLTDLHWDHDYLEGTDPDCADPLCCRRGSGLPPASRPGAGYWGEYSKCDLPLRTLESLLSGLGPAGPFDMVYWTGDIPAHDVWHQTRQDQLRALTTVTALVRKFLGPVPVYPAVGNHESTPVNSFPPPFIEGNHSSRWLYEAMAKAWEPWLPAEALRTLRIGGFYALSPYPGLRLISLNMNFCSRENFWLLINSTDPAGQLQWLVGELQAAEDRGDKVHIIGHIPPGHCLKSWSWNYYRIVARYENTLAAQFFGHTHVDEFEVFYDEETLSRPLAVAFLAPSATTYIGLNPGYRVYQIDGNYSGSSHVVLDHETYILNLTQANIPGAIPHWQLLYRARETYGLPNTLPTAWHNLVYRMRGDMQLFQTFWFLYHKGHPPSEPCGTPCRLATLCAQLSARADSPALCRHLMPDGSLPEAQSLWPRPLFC
#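 HMU-PC0 cleavage (9 uM final) by human placental ASM, 60 min at 37 °C following 10 min compound exposure at RT; stopped at pH 10, fluorescence Ex 386/Em 447 nm.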
# SW480 rerep – induces DNA re-replication in SW480 colon adenocarcinoma cells; SW480 DNA re-replication, Hoechst DNA content imaging, 48 h; Potency, µM (doses to about 46.1 µM), for the others: top-dose re-replication activation, usual class: activators; actives 1.8% (n = 340,000); note: potency is the fitted concentration of half-maximal effect; % of control where 0% means no effect; nearly all actives have a fitted effect of over 55% in size
#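 Image-based read-out: total Hoechst fluorescence of nuclei (405 nm excitation, 500-530 nm emission), with hits raising the fraction of high-intensity nuclei. SW480 colon cells incubated 48 hr with compounds at 37 C.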
# Giardia killer – kills Giardia lamblia; Giardia lamblia trophozoite viability; activity change, % at 7.66 µM, hits read low; actives 0.15% (n = 340,000); in the data active = activity change below about -80%; inconclusive = between about -30% and that limit;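 note: parasites exposed to compound for two days anaerobically before the ATP read; % is set by controls: 0 for no effect and ±100 for the full control effect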
#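 Giardia trophozoites, 100 cells per well, were exposed to compounds for 48 hrs at 37 deg C under anaerobic conditions; viability was then read as ATP content by bioluminescence after 15-30 min at room temperature.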
# MCF10A rerep – inducers of DNA re-replication in MCF 10A breast cells | AID 624296 | MCF 10A DNA re-replication, Hoechst nuclear intensity, 48 h | actives 2.9% (n = 350,000) | Potency, µM (doses to about 46.1 µM), for inactives: top-dose activity, positive = re-replication, hits mostly activators; note: potency is the fitted concentration of half-maximal effect; % of control where 0% means no effect; nearly all actives have a fitted effect of over 50% in size
# KB-3-1 cytotox – kills parental KB-3-1 adenocarcinoma cells; KB-3-1 viability, CellTiter-Glo ATP luminescence, 72 h; Potency, µM (top dose mostly 46.1 µM), actives largely listed as cytotoxic; actives 1.4% (n = 400,000); AID 1347075; note: potency is the fitted concentration of half-maximal effect; % is set by controls: 0 for no effect and ±100 for the full control effect; nearly all actives have a fitted effect of over 60% in size
#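 Cells are dispensed, compounds pinned in, plates held at 37 °C for 72 h, then CellTiter-Glo is added and luminescence read after 10 minutes. Cell line: parental KB-3-1 in phenol-red-free DMEM, 10% FBS.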
# * = called active by the depositor; i = inactive; ? = inconclusive; nt = no result given; ! = a repeat was not active; [ ] = remark or other dose. An excerpt weighted towards active compounds, which were near 6.9% of everything screened. Unless noted, calls come from the whole dose curve; as a rule, active = well fitted curve in the direction sought with a large enough effect; inconclusive = small, poorly fitted or top-dose-only effect, or another doubt; inactive = no such curve, though single readings can be large; an effect the other way counts as inactive or inconclusive.
SMILES,KB-V1 MDR tox,S-ASM inh,SW480 rerep,Giardia killer,MCF10A rerep,KB-3-1 cytotox
COC(=O)c1ccc(Cl)cc1NC(=O)N1CCC(CN2CCC(C)CC2)CC1,i,nt,nt,nt,nt,i
CNC1=CC(=O)CC(c2ccccc2)C1 (centres undefined),i,-1%,?,-2,?,i
CCc1ccc(NC(=O)c2cc3ccccn3n2)cc1,?,nt,nt,nt,nt,15µM*
Cc1nnnn1/C(=C\c1ccccc1)C(=O)OCC(=O)NC1CCCCC1,i,4%,23µM*,10,?,i
O=C(NC1CC1)c1cc(-c2ccccn2)nc2ccccc12,i,1%,-5%,6,13%,i
CCC(C)c1ccc(NC(=O)C2CCCN(c3ncccn3)C2)cc1 (centres undefined),7.9µM*,-5%,18%,17,?,10µM*
CCC(=O)c1ccc2c(c1)N(CCCN1CCN(CCO)CC1)c1ccccc1S2,nt,nt,?,nt,33µM*,nt
Nc1ccc(C=O)cc1,i,nt,nt,nt,nt,i
CC(C)C(=O)Nc1ccc2nn(-c3ccc(F)cc3)nc2c1,i,40%,1%,?,?,i
CCOc1ccccc1NC(=O)CSc1nncc2ccccc12,i,-1%,-4%,-12,?,i
CCn1c(SCC(=O)N/N=C/c2ccc(OC)c(OC)c2)nc2ccccc21,i,-1%,-4%,-11,18%,i
COc1ccccc1S(=O)(=O)c1ccccc1[N+](=O)[O-],i,5%,-700%,-23,-2%,i
COc1ccc(C(=O)NC2CCCCCC2)cc1S(=O)(=O)N1CCCc2ccccc21,i,-3%,20%,14,-3%,?
O=C(NNC(=O)C1CCCCC1)c1cnccn1,?,4%,-5%,-14,-4%,i
CCN(CC)c1cc(C)c2cc(NC(=O)c3ccccc3OC)ccc2n1,?,115%,?,29,?,18µM*!
CCOC(=O)c1c(/N=C/N(C)C)sc(/C=N/Nc2ccccc2)c1-c1ccc(Cl)cc1,i,145%,?,13,21µM*,i
NC(=O)c1ccccc1NC(=O)/C=C/c1c(Cl)cccc1Cl,4.1µM*,-3%,?,4,?,i
CCCCn1nc(NC(=O)CC(C)C)c2cc3cc(OC)ccc3nc21,i,298%,12µM*,14,15µM*,i
CCN(Cc1nc2ccccc2c(=O)[nH]1)C(=O)COc1ccccc1Cc1ccccc1,i,-23%,?,-1,?,i
Cn1cc(CCC(=O)NCCCc2ccccc2)c2ccccc21,i,0%,-5%,4,4%,i
COc1cc(CNc2ccc3[nH]c(=O)[nH]c3c2)cc(Cl)c1OCc1ccccc1F,i,nt,nt,nt,nt,i
CC(C)N(C(=O)[C@H]1C[C@H](CC(=O)NCCN2CCOCC2)C(=O)N2CCc3c([nH]c4cc(-c5ccco5)ccc34)[C@]12C)C(C)C,i,-18%,16µM*,-10,-38%,i
CCn1c(=O)c([N+](=O)[O-])c(Cl)c2ccccc21,i,-4%,8.2µM*,1,26%,?
CCN(CC)c1cc(C)c2cc(NC(=O)c3ccc(Br)o3)ccc2n1,?,6%,?,-10,9.2µM*,?
Cc1ccc2occ(CC(=O)Nc3ccc(S(=O)(=O)N4CCCC(C)C4)cc3)c2c1 (centres undefined),i,nt,nt,nt,nt,i
SMILES,KB-V1 MDR tox,S-ASM inh,SW480 rerep,Giardia killer,MCF10A rerep,KB-3-1 cytotox
CN(C(=O)c1ccccc1C(=O)OCC(=O)Nc1cccc(Br)c1)c1ccccc1,i,-6%,-26%,4,-3%,i
Nc1cc2ccncc2c2ccccc12,?,250%,?,12,21µM*,i
COc1ccc(CCNC(=O)Cn2nc(C)n3c(cc4cc(F)ccc43)c2=O)cc1OC,i,nt,nt,nt,nt,i
COC(=O)CC1(C(=O)OC)Oc2ccc(Br)cc2C(=O)N1c1ccc(Br)cc1Cl (centres undefined),18µM*,-1%,?,-14,?,?
CCOC(=O)Cc1csc(NC(=O)CSc2nnc(-n3nc(C)cc3C)c3ccccc23)n1,21µM*,-2%,-1%,-6,19%,i
CC(C)(C)OC(=O)N1CCC(c2c(C(=O)N3CCN(Cc4ccccc4)CC3)cnn2-c2cccc(Cl)c2)CC1,i,nt,nt,nt,nt,i
C=C1Nc2ccccc2C(=O)N1c1ccc(C(=O)N2CCN(C(=O)c3ccco3)CC2)cc1,i,nt,nt,-19,nt,?
O=S(=O)(c1ccc(-c2csc(=Nc3ccc(F)cc3)n2CCCCCCO)cc1)N1CCCC1,?,nt,nt,nt,nt,i
O=C(Nc1ccc(Cc2ccncc2)cc1)c1ccc([N+](=O)[O-])o1,i,-2%,5.2µM*,-88*,3.7µM*,?
N#Cc1ccccc1Sc1ccccc1C(=O)Nc1ccc2ccccc2c1,i,5%,6%,-22,?,i
O=C(CSc1nc2ccc(Cl)cc2[nH]1)NC1CCCc2ccccc21 (centres undefined),i,0%,4%,-2,?,i
c1cc(Nc2cccc3nccnc23)c2nccnc2c1,?,-7%,8.2µM*,25,13%,?
O=C(Nc1ccc(S(=O)(=O)NC2=NCCCCC2)cc1)c1ccc2ccccc2n1,23µM*,-1%,-7%,-25,15%,i
Cc1ccc(C)c(OCCn2c(CCNC(=O)C3CCCCC3)nc3ccccc32)c1,i,nt,nt,3,nt,i
Cc1cccc(NC(=O)CN(C)S(=O)(=O)c2ccc3c(c2)c(=O)n(C)c(=O)n3C)c1,i,nt,nt,nt,nt,i
O=C1c2cnc3nc(SCc4cccc(Cl)c4)nn3c2CC2c3ccccc3CCN12 (centres undefined),i,66%,2.6µM*,26,2.1µM*,i
O=c1c2ccc(Cl)cc2nc2n1CC/C2=C\c1cccc(O)c1,?,12%,?,24,?,?
CCc1n[nH]c(=S)n1/N=C/C(C)=C\c1ccccc1,7.3µM*,2%,0%,2,15%,?
